# Measured values: PubChem BioAssay (Tox21)
# Records with an inconclusive call do not appear. Where a call stands in place of a potency, no number is given. Active and inactive are the calls of the source. Calls follow the shape of the full dose curve.
# What was measured:
# [1] = molecular target: Acetylcholinesterase (Homo sapiens) (UniProt P22303); assay: Acetylcholinesterase (AChE) small molecule antagonists: enzyme-based qHTS assay (AID 1347397); details: Potency: AChE enzyme activity inhibition; outcome: AChE enzyme activity inhibition; also: nearly all actives have a fitted effect of over 55% in size
# In short: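 Absorbance-based detection of thiocholine with DTNB served as the read-out. Recombinant human AChE was exposed to compound for 30 min at RT before a 10 min RT incubation with acetylthiocholine.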
# [2] = molecular target: Acetylcholinesterase (Homo sapiens) (UniProt P22303); assay: Acetylcholinesterase (AChE) small molecule antagonists: enzyme-based qHTS assay with human liver microsomes (AID 1347399); details: Potency: qHTS inhibition; outcome: qHTS inhibition; also: nearly all actives have a fitted effect of over 60% in size
# In short: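 Recombinant human AChE (50 mU/mL in the enzyme mix) and human liver microsomes (0.25 mg/mL final) were preincubated with compound and NADPH (0.25 mg/mL final) for 30 min at 37 C. Acetylthiocholine/DTNB was then added; thiocholine was read colorimetrically after 10 min at room temperature.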
# [3] = molecular target: Acetylcholinesterase (Homo sapiens) (UniProt P22303); assay: Acetylcholinesterase (AChE) small molecule antagonists: fluorescence cell-based qHTS assay (AID 1347398); details: Potency: AChE activity; outcome: AChE activity; also: nearly all actives have a fitted effect of over 50% in size; also: potency is read from the fitted curve at half-maximal effect
# In short: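 Fluorimetric cell-based assay: intact SH-SY5Y cells, 30 min compound preincubation at 37 C, acetylthiocholine substrate with thiol probe Thiolite Green, 40 min RT development, fluorescence 490/520 nm.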
# Acetylcholinesterase (Homo sapiens), sequence (P22303 whole entry, looked up): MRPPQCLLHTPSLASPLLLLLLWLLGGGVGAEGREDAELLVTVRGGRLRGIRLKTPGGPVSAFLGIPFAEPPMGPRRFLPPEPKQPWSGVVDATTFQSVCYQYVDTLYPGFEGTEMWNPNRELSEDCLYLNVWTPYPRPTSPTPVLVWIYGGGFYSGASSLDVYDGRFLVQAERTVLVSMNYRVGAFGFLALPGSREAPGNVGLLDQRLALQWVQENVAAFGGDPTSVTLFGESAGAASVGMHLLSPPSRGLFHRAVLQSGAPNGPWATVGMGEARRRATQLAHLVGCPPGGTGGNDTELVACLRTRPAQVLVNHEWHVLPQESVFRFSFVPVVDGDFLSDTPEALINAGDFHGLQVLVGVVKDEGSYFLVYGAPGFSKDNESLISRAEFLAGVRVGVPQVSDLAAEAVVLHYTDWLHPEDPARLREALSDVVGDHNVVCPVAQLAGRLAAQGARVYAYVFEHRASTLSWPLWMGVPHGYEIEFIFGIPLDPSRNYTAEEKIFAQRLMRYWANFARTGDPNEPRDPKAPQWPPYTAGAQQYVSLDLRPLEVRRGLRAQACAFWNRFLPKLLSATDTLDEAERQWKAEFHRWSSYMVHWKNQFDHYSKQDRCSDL
structure (smiles),measurement,setting,value
Cc1nc2n(c(=O)c1CCN1CCC(c3noc4cc(F)ccc34)CC1)CCCC2,Potency,[1],inactive
same,Potency,[2],inactive
S=c1[nH]c2ccccc2s1,Potency,[1],inactive
same,Potency,[3],inactive
same,Potency,[2],inactive
CC[N+](CC)(CC)CCOc1ccc(/C=C/c2ccccc2)cc1,Potency,[1],inactive
same,Potency,[3],34.7 µM (active)
same,Potency,[2],inactive
NS(=O)(=O)c1cc2c(cc1Cl)NC(CC1CCCC1)NS2(=O)=O (configuration not stated),Potency,[1],inactive
same,Potency,[2],inactive
COc1ccnc2c1CCCCC2S(=O)c1nc2ccccc2[nH]1 (configuration not stated),Potency,[1],inactive
same,Potency,[2],inactive
O=C(O)c1cccc(N(Cc2cccnc2)c2ccc(OC(F)F)c(OC(F)F)c2)c1,Potency,[1],inactive
same,Potency,[2],inactive
C(=C\c1ccccc1)/c1ccccc1,Potency,[1],inactive
same,Potency,[3],inactive
same,Potency,[2],inactive
C[C@@H](O)[C@H](N)C(=O)O,"activity change, negative = inhibition",[1],0.985% [at 23.6 µM] (inactive)
same,"activity change, negative = inhibition",[3],4.69% [at 23.8 µM] (inactive)
same,"activity change, negative = inhibition",[2],-2.85% [at 23.6 µM] (inactive)
N#C/C(=C1/SC[C@@H](c2ccc(Cl)cc2Cl)S1)n1ccnc1,Potency,[1],inactive
same,Potency,[2],inactive
COc1ccc2cc1Oc1ccc(cc1)C[C@H]1c3c(cc4c(c3Oc3cc5c(cc3OC)CCN(C)[C@@H]5C2)OCO4)CCN1C,Potency,[1],inactive
same,Potency,[2],inactive
CCCOC(=O)c1ccc(O)cc1,Potency,[1],inactive
same,Potency,[3],inactive
same,Potency,[2],inactive
